According to ChEMBL document CHEMBL3988442, “University of Dundee, Small-Polar-MMV Screening Library” (2021):
Among all 48,000 compounds or so, about 13,000 (27%) showed an effect of 50% or more. Some of the results follow.

These compounds were tested on Wolbachia pipientis (assay: Anti-Wolbachia Cell-Based Screen). Conditions: 5 µM.
Assay type: functional
Set-up: scale not given: in the data most compounds retested in dose-response had high values

Compound | Percent Effect [%]
COCCN(Cc1coc(-c2ccc(OC)cc2)n1)C1CC1 | 2.104
CNCC(=O)N1CCCC1c1cncc(Oc2ccc(F)cc2)n1.Cl (configuration not stated) | 105.9
c1ccc(-c2noc(CNC3CCc4ncnn4C3)n2)nc1 (configuration not stated) | 0.9775
Cc1ccc2cc(CNCCN3CCCC3)c(=O)[nH]c2c1 | 112.1
Cc1cc(C2CCCN2C(=O)CN2C(=O)OC(C)(C)C2=O)on1 (configuration not stated) | 91.01
CCn1cnnc1CNC(=O)N(C)Cc1ccc2c(c1)OCCO2 | 2.42
O=C(c1cc2ccccc2o1)N1CCN(Cn2cc(Cl)cn2)CC1 | -7.476
COc1cc(Oc2ccc(C(F)(F)F)cn2)ccc1CN1CCCC1 | 2.757
CC(C)CCC(=O)N1CCC(c2nnc(CN(C)CCO)n2C)CC1 | -15.68
Cc1cc(C)nc(N2CCN(C(=O)c3cc(Cl)c[nH]3)CC2)n1 | -2.597
Cc1noc(C2CCCN(CC(=O)N3CCNC(=O)C3)C2)n1 (configuration not stated) | 8.261
O=C1CC(NCc2ccncc2)CN1Cc1cccc(F)c1 (configuration not stated) | -21.37
Cc1nc(NCc2noc(C3CCCO3)n2)c2ccsc2n1 (configuration not stated) | 190.8
CSCC(C)C(=O)NCc1c(C)nc2cc(=O)[nH]n2c1C (configuration not stated) | -19.78
Cc1ccc(-c2cc(-c3nc(CN4CCN(C)CC4)no3)n[nH]2)cc1 | -2.901
CCn1c(C2CCN(C(=O)CCc3cc(Cl)no3)CC2)nn(C)c1=O | 91.1
CNC(=O)c1cccc(C2CNCCN2C)c1 (configuration not stated) | -21.17
CC1c2ncc(COCC3CC3)n2CCN1S(=O)(=O)N(C)C (configuration not stated) | -6.883
O=C1CCC2(CCCN(C(=O)c3ccc[nH]3)C2)CN1CCc1c[nH]cn1 (configuration not stated) | -3.691
CC(C)(C)CC(=O)N1CC[C@@H]2[C@H](CC1)N(S(C)(=O)=O)CCS2(=O)=O | -4.617
CN(Cc1nc2ccccc2c(=O)[nH]1)C1CC(=O)N(C2CC2)C1=O (configuration not stated) | -0.4558

Compound | Percent Effect [%]
Cc1ccc(C(=O)NC2CCN(C)CC2)cc1N(C)S(C)(=O)=O | 12.36
COCCNc1ccccc1CNC(=O)NCc1cnc(C)s1 | -0.4507
O=C(c1cnc(Nc2ccccc2)nc1)N1CCC2(CCNCC2)CC1 | 2.873
CN(Cc1nccn1C)CC1CCOc2ccccc2C1 (configuration not stated) | 12.56
Cc1ncccc1Oc1nccnc1C1CCN(S(C)(=O)=O)CC1 | 120.9
CN1CCN(C(=O)[C@@H]2CCO[C@@H]3CCN(c4ncccn4)C[C@@H]32)CC1 | -8.422
Cc1n[nH]cc1CNC(=O)[C@H]1CCCCN1C(=O)OC(C)(C)C | -12.93
O=C(Nc1ccc(-c2ccccc2)cc1)N1C[C@@H]2CNC[C@]2(C(=O)O)C1 | 6.586
CNc1cc(C2CN(Cc3cccnc3NC)CCO2)nc(C)n1 (configuration not stated) | 96.43
COC(=O)CC1CCCCN1CC(=O)Nc1ccc(F)cc1Cl (configuration not stated) | 107.7
Cc1ccc(C(NC(=O)Cn2cc(C3CC3)nn2)C2CC2)cc1 (configuration not stated) | -17.63
CCN(C(C)=O)C1CCN(c2nccc(C3CCCC3)n2)C1 (configuration not stated) | 3.77
CC(C)OCCN1CCC(N2CCN(C)C2=O)CC1 | 7.095
Nc1nccc(N2C[C@@H](CN3CCCCC3)[C@@H](CO)C2)n1 | 106.5
Cc1cc(N2CCC(Cc3cnccn3)C2)ncn1 (configuration not stated) | 100.8
Clc1cc(NCc2nccs2)nc2[nH]ccc12 | 109.6
Cc1cc(C(F)(F)F)nn1C(C)C(=O)Nc1ccncc1 (configuration not stated) | 11.57
N[C@@H]1CCN(Cc2ccc(-c3nc(-c4cccnc4)cc(=O)[nH]3)cc2)C1 | 4.047
Cc1cc(C)n(CCN2CCN(C(=O)c3ccccc3Br)CC2)n1 | 0.6022
O=C(Cn1c(=O)oc2ccccc21)N1Cc2cncnc2C1 | -8.946
CC(C)c1nn(C)c(Cl)c1CNCc1ccc2c(c1)OCCO2.Cl | -6.63

Compound | Percent Effect [%]
Cc1ccc(N2CC[C@H](OCC3CC3)[C@@H]2Cc2ccncc2)nn1 | 112.9
O=C(NCCn1ccnc1)N1CCCC1c1ccsc1 (configuration not stated) | 8.592
CCc1cc(NCC(N)=O)nc(N2CCCCC2)n1 | 3.256
Cc1csc(CNCC2CCCN(C(=O)OC(C)(C)C)C2)n1 (configuration not stated) | 11.13
Cc1nc[nH]c1-c1nccn1-c1ccc(C(N)=O)c(N2CCCC2)c1 | 8.513
CCOc1ccc(C(=O)N2CCCC2c2cnn(C)c2)cn1 (configuration not stated) | 110.2
Cc1ccc(S(=O)(=O)N(C)Cc2nccs2)cc1N(C)C | 7.403
O=C(CCc1cccs1)N1CCCC1c1noc(C2CC2)n1 (configuration not stated) | 100.7
N#Cc1ccc(OCC(O)CN2CCC(Cn3cccn3)CC2)cc1 (configuration not stated) | 137.4
CCNC(=O)[C@@H]1CCCN1[C@@H](C(=O)NC)c1ccccc1OC.Cl | 2.638
CC(Cc1ccccn1)N(C)C(=O)c1ncc[nH]1 (configuration not stated) | -16.95
Cc1ncc(S(C)(=O)=O)c(N(C)CCCc2cnn(C)c2)n1 | 106.8
COc1cccc(CN2CCCC3(CCN(C(CO)CO)C3)C2)c1 (configuration not stated) | -0.6359
CN(Cc1ccc2nsnc2c1)C(=O)CCc1cc2n(n1)CCCNC2 | -10.43
CSCC(C)(O)CNC(=O)Nc1cc(C)cc(C)c1 (configuration not stated) | -12.06
CC(NC(=O)C1(NC(=O)c2ccc3[nH]ncc3c2)CCCC1)C1CC1 (configuration not stated) | -1.4
Cc1ccccc1N1CCCN(C(=O)c2nn(C)cc2Cl)CC1 | 7.51
COCC(=O)N1CCC2(CC(=O)N(c3cccc(F)c3)C2)C1 (configuration not stated) | -16.31
CC1CN(CC(=O)Nc2ccncc2)CCN1c1nccs1 (configuration not stated) | 150.9
CCC(=O)Nc1cc(Br)cnc1OCC(F)(F)F | -13.83
